A short description of test [1]: Nuclear factor erythroid 2-related factor 2/antioxidant responsive element (Nrf2/ARE) small molecule agonists: qHTS cell viability counter screen in human keratinocytes (AID 1919968; active = well fitted curve in the direction sought with a large enough effect in the repeat runs; an effect the other way counts as inactive or inconclusive; note: nearly all actives have a fitted effect of over 55% in size; note: potency is the fitted concentration of half-maximal effect). Summed up: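 Seed 1,500 KeratinoSens cells per well, then incubate 5 h at 37 C/5% CO2. Add compounds in DMSO and incubate 23 h. Add CellTiter-Fluor, wait 1 h and read fluorescence.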
On the technique in general: qHTS replaces the single test concentration by a dilution series.

Test [2] in a line: Nuclear factor erythroid 2-related factor 2/antioxidant responsive element (Nrf2/ARE) small molecule agonists: luciferase reporter gene qHTS assay in human keratinocytes (AID 1919969). Note: nearly all actives have a fitted effect of over 35% in size. Note: potency is the fitted concentration of half-maximal effect. On the technique in general: A reporter such as luciferase makes a cellular process visible.
In test [3] the target is Gonadotropin-releasing hormone receptor (Homo sapiens) (UniProt P30968). As to the kind of experiment: Human gonadotropin-releasing hormone receptor (GnRHR) small molecule agonists, calcium flux assay in GnRHR-HEK293 cells (AID 1920063). Note: nearly all actives have a fitted effect of over 35% in size. Summed up:
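Cells: HEK293 stably expressing human GnRHR. Steps: overnight (18 h) culture, 1 h calcium dye loading at 37 C, compound addition, kinetic fluorescence read at 480/540 nm. Each compound tested at 15 concentrations in triplicate.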
A general note: Calcium assays in cells follow changes in intracellular calcium, usually with a dye or a luminescent sensor.

Test [4] concerns the target KiSS-1 receptor (Homo sapiens) (UniProt Q969F8). Nature of the test: Human kisspeptin (KISS1R) small molecule agonists, calcium flux assay in KISS1R-HEK293 cells (AID 1920064; active = well fitted curve in the direction sought with a large enough effect in the repeat runs; an effect the other way counts as inactive or inconclusive). Summed up:
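Cells plated and incubated 18 h; dye added, 1 h at 37 C; compounds in DMSO pinned in; signal read at 480/540 nm every second for 3 min. Each compound tested at 15 concentrations in triplicate.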

Test [5] in a line: G protein-coupled receptor (GPCR) small molecule agonists, calcium flux assay: HEK293 wild type cell line counter screen (AID 1920065). Summed up: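 Counter-screen of the Tox21 10K library for non-specific calcium release: dye-loaded cells received compounds in DMSO and were monitored by kinetic fluorescence (480/540 nm, 3 min). Fifteen concentrations, run in triplicate.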
A short description of test [6]: p53 small molecule agonists, cell-based qHTS assay with human liver microsomes (AID 1963577).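 Note: p53 response element beta-lactamase reporter cells with liver microsomes plus NADPH.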 Summed up: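 16 h, 37 C exposure of p53RE-bla cells to compounds with human liver microsomes and NADPH (0.5 mg/mL final each); detection via LiveBLAzer mixture, 2 h dark at room temperature.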
Test [7] in a line: p53 small molecule agonists, cell-based qHTS assay with rat liver microsomes (AID 1963578). Summed up: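 With rat liver microsomes and NADPH present (0.5 mg/mL final each), p53RE-bla cells are treated with compound for 16 h at 37 C. LiveBLAzer detection mixture is then applied for 2 h at room temperature in the dark.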
Test [8] in a line: p53 small molecule agonists, cell-based qHTS assay with human liver microsomes: qHTS cell viability counter screen (AID 1963579). Note: nearly all actives have a fitted effect of over 45% in size. Summed up:
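In this multiplexed counter screen, the reporter plates were subsequently treated with CellTiter-Glo so that cell viability, reflected by luminescence, could be recorded for p53RE-bla cells dosed 16 h with compounds under microsomal activation (HLM and NADPH).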

The nature of test [9]: p53 small molecule agonists, cell-based qHTS assay (AID 1963582; active = well fitted activation curve with a large enough effect in the signal ratio in the repeat runs, not every such curve was filed as active; the % refers to the signal ratio). Summed up:
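Quantitative HTS in p53RE-bla cells: after a 5 h settling period, compounds delivered in DMSO were left on cells for 16 h at 37 C, and reporter induction was measured as fluorescence following 2 h substrate loading.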

The target of test [10] is 5-hydroxytryptamine receptor 2A (Homo sapiens) (UniProt P28223). As to the kind of experiment: 5-hydroxytryptamine receptor 2A (HTR2A) small molecule antagonists, cell-based qHTS assay (AID 1963586). Note: nearly all actives have a fitted effect of over 45% in size. Note: potency is the fitted concentration of half-maximal effect. Summed up:
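Antagonist-mode intracellular calcium assay: DOI (4 nM) added after 5 min compound pre-incubation at room temperature to dye-loaded HTR2A-CHO cells. Fluorescence followed for 3 min, sampled every second.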

The target is the same in test [11]. Nature of the test: 5-hydroxytryptamine receptor 2A (HTR2A) small molecule agonists, cell-based qHTS assay (AID 1963587). Note: nearly all actives have a fitted effect of over 30% in size. Summed up:
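HTR2A-CHO cells, plated 18 h at 37 C/5% CO2, dye-loaded 1 h at 37 C; compounds in DMSO added by pin tool (agonist mode). Intracellular calcium flux read as kinetic fluorescence on FDSS over 2 min at 1 s intervals.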

In test [12] the target is Muscarinic acetylcholine receptor M1 (Homo sapiens) (UniProt P11229). As to the kind of experiment: Cholinergic receptor muscarinic 1 (CHRM1) small molecule antagonists, cell-based qHTS assay (AID 1963588). Note: nearly all actives have a fitted effect of over 40% in size. Note: potency is the fitted concentration of half-maximal effect. Summed up: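 CHRM1-CHO calcium-flux assay, antagonist mode. Cells were seeded 18 h, dye-loaded 1 h at 37 C and given compound for 5 min at RT, then acetylcholine was added at 50nM. FDSS fluorescence was read 3 min; 15 concentrations, three runs.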

Test [13] in a line: cAMP Responsive Elements (CRE) small molecule agonists, cell-based qHTS assay (AID 1963590). Summed up:
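Agonist mode qHTS in CRE-bla HEK 293T cells: compounds dosed from DMSO for 3 h at 37 C/5% CO2, followed by LiveBLAzer B/G FRET substrate for 2 h at room temperature.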

Test [14] can be described thus: cAMP Responsive Elements (CRE) small molecule antagonists, cell-based qHTS assay (AID 1963591; active = well fitted inhibition curve with a large enough effect in the signal ratio in the repeat runs, not every such curve was filed as active; the % refers to the signal ratio). Summed up: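 Antagonist mode: test compounds are co-incubated with the adenylyl cyclase activator NKH477 (0.25 uM final) on CRE-bla HEK293T cells for 3 h at 37 °C, followed by LiveBLAzer substrate loading.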
Test [15] deals with Beta-2 adrenergic receptor (Homo sapiens) (UniProt P07550). As to the kind of experiment: Adrenergic beta2 receptor (ADRB2) small molecule antagonists, cell-based qHTS assay (AID 1963592). For activity change, negative = inhibition: series mostly up to about 92 µM. Note: nearly all actives have a fitted effect of over 50% in size. Note: potency is the fitted concentration of half-maximal effect. Summed up:
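Cells (CHO, stable ADRB2 overexpression) incubated 18-20hr at 37C; compounds added from DMSO; agonist mix (1nM isoproterenol, 100uM IBMX, 25uM Ro-20-1724) added; 0.5hr RT; d2-cAMP and anti-cAMP-cryptate added; 1hr RT; 665/615 nm read.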

The target of test [16] is D(2) dopamine receptor (Homo sapiens) (UniProt P14416). Nature of the test: Dopamine D2 receptor (DRD2) small molecule agonists, cell-based qHTS assay (AID 1963594). Note: nearly all actives have a fitted effect of over 35% in size. Summed up:
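HEK293 cells stably expressing DRD2 were cultured 24 h at 37 C, then given Ro20-1724 (0.1 mM final) and compounds for 10 min at room temperature. NKH477 (200nM) was then added for 30 min. cAMP was read by HTRF.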

Test [17] shares this target. As to the kind of experiment: Dopamine D2 receptor (DRD2) small molecule antagonists, cell-based qHTS assay (AID 1963595; active = well fitted inhibition curve with a large enough effect in the signal ratio in the repeat runs, with a control signal flat; the % refers to the signal ratio). Summed up: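 Antagonist mode in DRD2-HEK293 cells: after compound addition with 0.1 mM Ro20-1724, cells received quinpirole (12 nM) and NKH477 (200 nM) for 30 min at room temperature; HTRF cAMP read after 1 h detection.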
The nature of test [18]: p53 small molecule agonists, cell-based qHTS assay with rat liver microsomes: qHTS cell viability counter screen (AID 1963580). Note: nearly all actives have a fitted effect of over 45% in size. Summed up:
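In HCT-116 cells carrying a p53 response element-bla reporter, compounds were metabolically activated in situ by rat liver microsomes with NADPH over 16 h. Cell ATP content then served as the cytotoxicity measure.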

The target of test [19] is Beta-2 adrenergic receptor (Homo sapiens) (UniProt P07550). Nature of the test: Adrenergic beta2 receptor (ADRB2) small molecule agonists, cell-based qHTS assay (AID 1963593).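 Note: CHO cells stably overexpressing human ADRB2.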 Summed up:
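CHO cells stably over-expressing ADRB2 were plated overnight at 37C, then dosed with compounds plus a stimulation mix containing 100uM IBMX and 25uM Ro-20-1724 for 0.5hr at room temperature. cAMP was measured by HTRF competition, 1hr.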

Test [20] deals with Muscarinic acetylcholine receptor M1 (Homo sapiens) (UniProt P11229). As to the kind of experiment: Cholinergic receptor muscarinic 1 (CHRM1) small molecule agonists, cell-based qHTS assay (AID 1963589). Note: nearly all actives have a fitted effect of over 35% in size. Summed up: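 Agonist-mode qHTS in CHO cells stably carrying human muscarinic M1. Intracellular calcium is tracked by fluorescence every second after compound transfer; each compound runs at 15 concentrations in three independent runs.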

A number with no mark means an inactive call. Records with an inconclusive call do not appear. The source made the active and inactive calls. Unless noted, calls come from the whole dose curve.
% is set by controls: 0 for no effect and ±100 for the full control effect.

Gonadotropin-releasing hormone receptor (Homo sapiens), sequence (P30968 whole entry, looked up): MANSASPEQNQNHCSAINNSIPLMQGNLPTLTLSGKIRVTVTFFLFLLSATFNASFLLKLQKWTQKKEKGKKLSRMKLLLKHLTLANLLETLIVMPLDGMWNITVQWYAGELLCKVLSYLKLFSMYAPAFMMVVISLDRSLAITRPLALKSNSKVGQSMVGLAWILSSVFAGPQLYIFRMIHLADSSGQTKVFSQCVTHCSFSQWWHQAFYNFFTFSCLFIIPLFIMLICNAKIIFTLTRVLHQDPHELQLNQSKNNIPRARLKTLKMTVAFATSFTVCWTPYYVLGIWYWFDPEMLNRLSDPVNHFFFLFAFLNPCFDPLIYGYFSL
Beta-2 adrenergic receptor (Homo sapiens), sequence (P07550 whole entry, looked up): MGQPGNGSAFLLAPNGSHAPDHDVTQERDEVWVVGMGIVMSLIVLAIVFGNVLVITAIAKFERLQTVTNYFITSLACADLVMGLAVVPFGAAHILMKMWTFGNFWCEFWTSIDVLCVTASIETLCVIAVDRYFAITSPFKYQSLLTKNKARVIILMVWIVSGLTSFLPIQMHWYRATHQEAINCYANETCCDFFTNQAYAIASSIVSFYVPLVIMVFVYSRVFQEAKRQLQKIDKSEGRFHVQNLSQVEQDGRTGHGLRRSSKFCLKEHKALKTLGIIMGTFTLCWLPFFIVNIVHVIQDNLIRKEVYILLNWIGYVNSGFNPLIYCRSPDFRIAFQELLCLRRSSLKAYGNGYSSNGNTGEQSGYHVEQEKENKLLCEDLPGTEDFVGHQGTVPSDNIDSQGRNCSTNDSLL
KiSS-1 receptor (Homo sapiens), sequence (Q969F8 whole entry, looked up): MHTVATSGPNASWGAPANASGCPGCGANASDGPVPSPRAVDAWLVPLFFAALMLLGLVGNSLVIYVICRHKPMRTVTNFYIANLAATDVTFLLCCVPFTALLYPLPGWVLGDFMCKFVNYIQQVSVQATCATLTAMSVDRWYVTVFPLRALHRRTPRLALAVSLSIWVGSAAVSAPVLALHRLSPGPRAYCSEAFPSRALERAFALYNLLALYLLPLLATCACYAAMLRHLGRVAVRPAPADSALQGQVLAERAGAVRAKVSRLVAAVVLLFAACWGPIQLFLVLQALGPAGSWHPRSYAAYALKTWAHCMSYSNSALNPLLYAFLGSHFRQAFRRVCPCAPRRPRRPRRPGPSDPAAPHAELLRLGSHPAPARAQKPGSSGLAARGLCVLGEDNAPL
Muscarinic acetylcholine receptor M1 (Homo sapiens), sequence (P11229 whole entry, looked up): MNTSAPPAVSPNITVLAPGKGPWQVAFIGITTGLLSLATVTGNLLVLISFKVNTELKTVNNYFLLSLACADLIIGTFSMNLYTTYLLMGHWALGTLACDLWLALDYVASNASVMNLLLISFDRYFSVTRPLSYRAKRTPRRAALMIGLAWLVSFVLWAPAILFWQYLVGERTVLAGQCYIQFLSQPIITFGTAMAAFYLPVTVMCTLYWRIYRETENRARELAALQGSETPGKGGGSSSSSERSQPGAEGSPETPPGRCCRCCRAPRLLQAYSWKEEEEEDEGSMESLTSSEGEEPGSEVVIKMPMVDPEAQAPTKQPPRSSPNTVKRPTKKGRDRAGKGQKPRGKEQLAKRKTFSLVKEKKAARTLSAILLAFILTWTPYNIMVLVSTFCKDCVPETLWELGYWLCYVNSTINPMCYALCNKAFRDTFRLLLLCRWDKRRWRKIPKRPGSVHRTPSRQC
5-hydroxytryptamine receptor 2A (Homo sapiens), sequence (P28223 whole entry, looked up): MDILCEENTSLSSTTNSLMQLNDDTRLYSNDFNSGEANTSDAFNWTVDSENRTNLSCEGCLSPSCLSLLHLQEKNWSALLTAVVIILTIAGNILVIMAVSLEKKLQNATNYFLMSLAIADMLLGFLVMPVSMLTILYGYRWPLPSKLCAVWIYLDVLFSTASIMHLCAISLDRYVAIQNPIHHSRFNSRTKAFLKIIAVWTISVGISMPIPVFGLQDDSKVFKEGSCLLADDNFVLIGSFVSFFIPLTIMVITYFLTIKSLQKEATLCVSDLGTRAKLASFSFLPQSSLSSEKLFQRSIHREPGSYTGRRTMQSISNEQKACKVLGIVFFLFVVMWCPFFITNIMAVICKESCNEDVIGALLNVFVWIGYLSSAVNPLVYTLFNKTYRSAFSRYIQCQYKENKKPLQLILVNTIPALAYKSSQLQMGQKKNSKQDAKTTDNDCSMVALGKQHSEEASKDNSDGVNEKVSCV
D(2) dopamine receptor (Homo sapiens), sequence (P14416 whole entry, looked up): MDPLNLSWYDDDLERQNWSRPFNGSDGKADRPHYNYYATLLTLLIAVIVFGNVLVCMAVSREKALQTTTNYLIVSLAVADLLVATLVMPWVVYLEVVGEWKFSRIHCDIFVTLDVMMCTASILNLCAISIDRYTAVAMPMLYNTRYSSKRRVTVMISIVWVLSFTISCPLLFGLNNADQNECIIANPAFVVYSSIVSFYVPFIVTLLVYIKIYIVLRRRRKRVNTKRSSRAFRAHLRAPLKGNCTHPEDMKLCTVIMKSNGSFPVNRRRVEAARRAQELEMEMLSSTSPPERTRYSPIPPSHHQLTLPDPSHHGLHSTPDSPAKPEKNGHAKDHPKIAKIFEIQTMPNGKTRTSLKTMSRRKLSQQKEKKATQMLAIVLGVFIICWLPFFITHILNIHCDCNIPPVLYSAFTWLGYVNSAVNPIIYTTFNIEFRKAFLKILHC

Regarding `CCCC(=O)C(=O)O`, the Potency entry in [1], in [2], in test [3], in test [6], in test [7] and in [8] was “inactive” in each case. The Potency entry in test [9], in [10], in test [11], in test [13], in test [14] and in test [15] was “inactive” throughout. Further, the Potency result in [16] and in [17] was “inactive” throughout. The result in test [4] and in test [5] was inactive. Also, the Potency in test [12] was 10.6 µM (active).

As for `C/C=C(/C(=C/C)c1ccc(O)cc1)c1ccc(O)cc1`, the Potency in [1] was 15 µM (active); in test [12], 2.9 µM (active). The Potency result in [2], in [3], in test [6], in test [7], in test [8] and in [18] was “inactive” each time. Also, the Potency entry in test [14], in test [15], in test [19] and in test [17] was “inactive” each time. Moreover, the result in [4] and in test [5] was inactive.

`NS(=O)(=O)c1cc2c(cc1Cl)CN(C1CCCCC1)C2=O`: the Potency entry in [1], in [2], in test [3], in [6], in test [7] and in [8] was “inactive” in each case. Also, the Potency entry in test [9], in [11], in [12], in test [20], in test [15] and in [19] was “inactive” throughout. Further, the Potency result in test [16] and in [17] was “inactive” in each case. The outcome in [4] and in [5] was inactive.

In the case of `Clc1ccnc(Cl)n1`, the Potency entry in test [1], in test [3], in [6], in test [7], in test [8] and in [9] was “inactive” each time. Further, the Potency result in test [11], in [12], in test [20], in test [13], in [14] and in test [15] was “inactive” throughout. Also, the Potency entry in test [16] and in test [17] was “inactive” each time. Further, the Potency in test [2] was 69.6 µM (active). In addition, the result in test [4] and in test [5] was inactive.

Regarding `C/C=C/C=C/COC(=O)C(C)C`, the Potency entry in [1], in test [3], in [6], in test [7], in test [8] and in [9] was “inactive” in each case. Further, the Potency entry in [11], in test [12], in test [20], in test [19], in [16] and in [17] was “inactive” each time. Besides, the Potency in test [2] is 68.6 µM (active). Besides, the outcome in [4] and in [5] was inactive.

Take `COc1ccccc1NC(=O)c1cc2ccccc2cc1O`: the Potency result in test [1], in test [3], in test [6], in [7], in [8] and in test [11] was “inactive” each time. The Potency result in test [12], in [20], in test [16] and in [17] was “inactive” each time. The Potency in test [2] was 61.1 µM (active); in test [10], 21.1 µM (active); in [15], 54.5 µM (active). In addition, the result in test [4] and in test [5] was inactive.

On to `C=CC(=C)CC/C=C(\C)CCC=C(C)C`, for which the values for the activity change, negative = cytotoxicity in [1] and in [8] were -0.584% [at 19 µM] and 1.39% [at 13.5 µM], respectively. In test [2], the activity, positive = activation is 7.55% [at 19 µM]. Besides, the activity change in test [3] is 1.61% [at 11.8 µM, active compounds read high]. For the same compound, the activation in test [4] was 5.69% [at 15.8 µM]; in test [5], -1.2% [at 11.8 µM]; in test [6] it was -0.261% [at 13.5 µM]; in test [7], 0.56% [at 13.6 µM]; in test [11], 6.61% [at 15.9 µM]; in [13] it was 0.237% [at 19 µM]. Also, the activation in test [16] is -0.761% [at 19 µM]. In addition, the activity, negative = inhibition in test [10] was 22.2% [at 12.7 µM]; in [12], -6.65% [at 12.6 µM]. Also, the activity change, negative = inhibition in test [14] was 1.53% [at 18.9 µM]; in test [15], 10.9% [at 19 µM]; in test [17], -0.805% [at 18.9 µM]. In addition, in test [19], the Potency entry was “inactive”.

On to `CCOC(=O)c1ncn2c1CN(C)C(=O)c1cc(F)ccc1-2`, for which the Potency entry in test [1], in [2], in [3], in test [6], in test [7] and in test [8] was “inactive” in each case. For the same compound, the Potency entry in [9], in [13], in test [14], in [15], in test [19] and in [16] was “inactive” throughout. In test [17], the Potency result was “inactive”. The result in test [4] and in test [5] was inactive.

For the origin of these results see PubChem BioAssay (Tox21).
